The target in assay [1] is Beta-2 adrenergic receptor (Homo sapiens) (UniProt P07550). In words: qHTS validation assay of beta-arrestin-biased ligands of beta2-adrenergic receptor (AID 485366). Further: 0% is about no effect. The gist of the method:
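Agonist activity is measured as luciferase luminescence downstream of beta-arrestin recruitment to recombinant beta2-AR in Tango cells. Exposure lasts 18 hr at 37 degrees C, and curves are categorized by r2, response size and activity.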
(In qHTS, concentration-response curves come from the screen itself.)

The target in assay [2] is ATP-dependent 6-phosphofructokinase (Trypanosoma brucei brucei) (UniProt O15648). In words: qHTS Validation Assay to Find Inhibitors of T. brucei phosphofructokinase (AID 485368). Further: potency means the concentration at half of the fitted maximal effect. The gist of the method: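 Inhibition derived from concentration-response curves of luminescence, ranked by r2, response size and curve class; the underlying reaction used 1.25 nM PFK, 0.1 mM ATP and 0.5 mM F6P, 45 min, room temperature.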

Assay [3] in a line: Quantitative high throughput screen for delayed death inhibitors of the malarial parasite plastid, 48 hour incubation (AID 488752). Further: nearly all actives have a fitted effect of over 65% in size. Further: potency means the concentration at half of the fitted maximal effect. The gist of the method:
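Cultures: infected erythrocytes at final 2% hematocrit and 0.1% parasitemia in Albumax-supplemented RPMI. Parasites express integrated firefly luciferase. Incubation with compound lasts 48 h before luminescent detection of remaining reporter activity.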

Assay [4] deals with Thioredoxin reductase 1, cytoplasmic (Rattus norvegicus) (UniProt O89049). In words: qHTS Assay for Substrates of Mammalian Selenoprotein Thioredoxin Reductase 1 (TrxR1) (AID 488772).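 Further: series mostly up to about 57 µM; 0% is about no effect; a drop in NADPH fluorescence below the no-compound background marks a TrxR1 substrate.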 The gist of the method:
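In this dual-purpose format, potential substrates are identified from the first fluorescence read after selenite addition, not from the 8-minute delta. Rat enzyme is preincubated with NADPH and then with compound at ~22 deg C.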

The target is the same in assay [5]. In words: qHTS Assay for Inhibitors of Mammalian Selenoprotein Thioredoxin Reductase 1 (TrxR1) (AID 488773). Further: nearly all actives have a fitted effect of over 40% in size. Further: potency means the concentration at half of the fitted maximal effect. The note with it: Potency: inhibition. In short, it runs like this: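 Inhibition is scored from the loss of NADPH fluorescence between first and last reads of an 8-min kinetic run. Selenite (400 uM) was the substrate, added after 15 min compound preincubation at room temperature.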

For assay [6], the target named is Flap endonuclease 1 (Homo sapiens) (UniProt P39748). In words: qHTS Validation Assay for the Inhibitors of Human Flap endonuclease 1 (FEN1) (AID 488816). Further: potency means the concentration at half of the fitted maximal effect. The gist of the method: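 Enzyme reagent 10 nM; cpds pinned; 15 min RT preinc.; substrate 50 nM final; reads t=0 and 15 min; no-enzyme buffer wells as neg. control; normalized data, 4-parameter Hill fit.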
The target in assay [7] is M-phase phosphoprotein 8 (Homo sapiens) (UniProt Q99549). In words: qHTS Validation Assay for Inhibitors for MPP8 Chromodomain Interactions with Methylated Histone Tails (AID 488949). Further: nearly all actives have a fitted effect of over 55% in size. Further: potency means the concentration at half of the fitted maximal effect. In short, it runs like this:
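MPP8 (50 nM) was preincubated with biotinylated H3(1-18)K9me3 peptide (50 nM) in PBS pH 7.4, 0.01% Tween-20 for 30 min at room temperature, then with compounds for 30 min; binding was detected by AlphaScreen.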

Assay [8] concerns the target Chromobox protein homolog 1 (Homo sapiens) (UniProt P83916). In words: qHTS Validation Assay for Inhibitors of HP1-beta Chromodomain Interactions with Methylated Histone Tails (AID 488953). Further: nearly all actives have a fitted effect of over 50% in size. Further: potency means the concentration at half of the fitted maximal effect. In short, it runs like this:
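Compounds pinned into a preassembled complex of HP1-beta and trimethyl-K9 histone H3(1-18) biotin peptide (50 nM each; PBS pH 7.4, 0.01% Tween-20). After 30 min, bead-based AlphaScreen detection followed.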

Assay [9] has as its target Methanococcus maripaludis chaperonin (MmCpn) (UniProt Q6LX38). In words: High-Throughput Screening for Modulators of Cytosolic Chaperonin Activity: MmCpn Primary Screen (AID 488978). Further: potency means the concentration at half of the fitted maximal effect. In short, it runs like this: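 MmCpn (50 nM final) was preincubated with compound 5 min at RT, then 30 uM ATP (final) was added and the reaction ran 10 min at 37C. ADP produced was detected by Transcreener HTRF (ex 320 nm; em 590/665 nm).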

Assay [10] addresses Thyrotropin receptor (Homo sapiens) (UniProt P16473). In words: qHTS Assay for Antagonists of the Thyroid Stimulating Hormone Receptor (AID 488980). Further: series mostly up to about 58 µM; 0% is about no effect. In short, it runs like this: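 HEK293 cells transfected with human TSHR, suspended in HEPES-buffered HBSS with 70 uM RO 20-1724, were treated with compounds plus TSH at EC80 (4 nM final). cAMP was measured by competitive HTRF (cryptate anti-cAMP antibody, cAMP-d2 acceptor).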

Assay [11] addresses D(1A) dopamine receptor (Homo sapiens) (UniProt P21728). In words: HTS Assay for Allosteric Agonists of the Human D1 Dopamine Receptor: Primary Screen for Potentiators (AID 488982). Further: 0% is about no effect. The gist of the method:
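Tetracycline-induced HEK293 Trex D1 cells with forced coupling to calcium, loaded with no-wash calcium dye; kinetic fluorescence read 180 s after compound addition for agonism, then a further 180 s after an EC20 dopamine challenge for potentiation.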

Assay [12] has the same target. In words: HTS Assay for Allosteric Agonists of the Human D1 Dopamine Receptor: Primary Screen for Antagonists (AID 488983).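 Further: calcium flux response to an EC80 dopamine challenge measured with no-wash dye; nearly all actives have a fitted effect of over 65% in size.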 Further: potency means the concentration at half of the fitted maximal effect. The gist of the method: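 In this primary screen, compounds are applied to calcium-dye-loaded HEK293 T-REx cells with force-coupled D1 expression induced overnight at 30 C. An EC80 of dopamine follows the 180 s compound phase, and calcium is monitored for a further 180 s.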

For assay [13], the target named is ATP-dependent 6-phosphofructokinase (Trypanosoma brucei brucei) (UniProt O15648). In words: qHTS Assay to Find Inhibitors of T. brucei phosphofructokinase: hit validation (AID 492961).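 Further: luminescence reports ADP formed as PFK phosphorylates fructose-6-phosphate with ATP; series mostly up to about 51 µM; on the % scale 0 is the no-effect control and ±100 the full control effect.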 The gist of the method: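 Inhibition of parasite PFK is measured as reduced ADP formation, quantified via luciferase after ATP depletion. Assay used 0.1 mM ATP, 0.5 mM F6P, 1.25 nM enzyme, 45 min incubation.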

A short description of assay [14]: Validation screen for small molecules that induce genotoxicity in human embryonic kidney (HEK293T) cells expressing luciferase-tagged ELG1 (AID 493106). Further: potency means the concentration at half of the fitted maximal effect. In short, it runs like this: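 In this validation screen, increased ELG1-luciferase signal flags compounds causing genetic stress. HEK293T reporter cells are treated 16 hr (37 °C, 5% CO2), developed with ONE-Glo for 30 min at room temperature, and imaged on a CCD-based reader.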

For assay [15], the target named is ATPase family AAA domain-containing protein 5 (Homo sapiens) (UniProt Q96QE3). In words: Validation screen for small molecules that inhibit ELG1-dependent DNA repair in human embryonic kidney (HEK293T) cells expressing luciferase-tagged ELG1 (AID 493107).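 Further: cells co-treated with the DNA-damaging agent 5-fluorouridine alongside compound; series mostly up to about 46 µM; on the % scale 0 is the no-effect control and ±100 the full control effect; inhibitors lower the ELG1-luciferase luminescence signal; nearly all actives have a fitted effect of over 70% in size.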 The gist of the method:
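Compounds reducing 5-fluorouridine-driven ELG1-luciferase signal in HEK293T cells were scored; exposure lasted 16 hr at 37 °C with luminescence detected via ONE-Glo.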

Assay [16] in a line: Nrf2 qHTS screen for inhibitors: Validation (AID 493153; active means well fitted inhibition curve with a large enough effect in the main read-out, with a control signal flat, not every such curve was filed as active). The note with it: Potency: luciferase luminescence; viability change: measured here: cytotoxicity max response. The gist of the method: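 In this counterscreened reporter format, each well gives two signals: CellTiter-Fluor fluorescence for cytotoxicity and ARE-luciferase luminescence for Nrf2 function. A549 ARE_Fluc cells in 5% FBS OPTI-MEM were exposed to compound titrations for 18-24 h.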

Assay [17] in a line: qHTS for Inhibitors of Cell Surface uPA Generation: Validation Assay (AID 493164).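 Further: RAW 264.7 macrophage cells exposed to compound for 18 h; 0% is about no effect.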 In short, it runs like this:
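Compounds are titrated over seven points (2.45 nM–38.3 uM final) onto pre-plated RAW 264.7 cells and incubated for 18 h. Retained intracellular ATP, measured with ATP-Lite, indicates blocked lethal factor entry.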

Assay [18] deals with Thyrotropin-releasing hormone receptor (Homo sapiens) (UniProt P34981). In words: qHTS for Small Molecule Agonists and Allosteric Enhancers of Human TRH Receptor: Validation Screen for Agonists (AID 493127;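 active means calcium activation more than 3 SD above the typical response in the agonist read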;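 further: intracellular calcium rise by fluo-8 fluorescence before TRH EC20 addition; 0% is about no effect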). The note with it: TRH receptor agonist cell assay; at 2 µM; stronger effect = higher value. In short, it runs like this:
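Kinetic fluorescence assay of agonist-induced calcium release: overnight-plated TRHR cells, room-temperature fluo-8 loading, baseline then compound addition with per-second reads.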

Records with an inconclusive call do not appear. The source made the active and inactive calls. Unless noted, the call rests on the fitted dose curve; in most records, active means well fitted curve in the direction sought with a large enough effect; inconclusive means small, poorly fitted or top-dose-only effect, or another doubt; inactive means no such curve, though single readings can be large; an effect the other way counts as inactive or inconclusive.

ATP-dependent 6-phosphofructokinase (Trypanosoma brucei brucei), sequence (O15648 whole entry, looked up): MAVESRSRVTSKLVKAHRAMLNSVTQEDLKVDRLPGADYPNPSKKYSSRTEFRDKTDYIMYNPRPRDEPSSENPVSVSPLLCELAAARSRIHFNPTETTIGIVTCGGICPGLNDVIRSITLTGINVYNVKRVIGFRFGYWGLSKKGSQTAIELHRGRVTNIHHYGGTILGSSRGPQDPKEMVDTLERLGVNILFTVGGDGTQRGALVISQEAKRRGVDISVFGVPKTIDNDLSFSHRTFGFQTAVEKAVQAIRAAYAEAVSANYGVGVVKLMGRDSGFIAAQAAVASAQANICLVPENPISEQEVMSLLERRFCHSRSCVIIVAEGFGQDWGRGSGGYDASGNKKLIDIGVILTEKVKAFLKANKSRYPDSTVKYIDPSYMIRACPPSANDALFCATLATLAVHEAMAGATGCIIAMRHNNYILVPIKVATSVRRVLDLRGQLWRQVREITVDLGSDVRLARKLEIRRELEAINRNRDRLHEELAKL
Chromobox protein homolog 1 (Homo sapiens), sequence (P83916 whole entry, looked up): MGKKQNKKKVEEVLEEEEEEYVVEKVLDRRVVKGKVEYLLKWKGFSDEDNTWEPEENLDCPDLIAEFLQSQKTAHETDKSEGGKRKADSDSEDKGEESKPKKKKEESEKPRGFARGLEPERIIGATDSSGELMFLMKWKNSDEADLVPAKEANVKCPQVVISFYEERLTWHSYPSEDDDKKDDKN
M-phase phosphoprotein 8 (Homo sapiens), sequence (Q99549 whole entry, looked up): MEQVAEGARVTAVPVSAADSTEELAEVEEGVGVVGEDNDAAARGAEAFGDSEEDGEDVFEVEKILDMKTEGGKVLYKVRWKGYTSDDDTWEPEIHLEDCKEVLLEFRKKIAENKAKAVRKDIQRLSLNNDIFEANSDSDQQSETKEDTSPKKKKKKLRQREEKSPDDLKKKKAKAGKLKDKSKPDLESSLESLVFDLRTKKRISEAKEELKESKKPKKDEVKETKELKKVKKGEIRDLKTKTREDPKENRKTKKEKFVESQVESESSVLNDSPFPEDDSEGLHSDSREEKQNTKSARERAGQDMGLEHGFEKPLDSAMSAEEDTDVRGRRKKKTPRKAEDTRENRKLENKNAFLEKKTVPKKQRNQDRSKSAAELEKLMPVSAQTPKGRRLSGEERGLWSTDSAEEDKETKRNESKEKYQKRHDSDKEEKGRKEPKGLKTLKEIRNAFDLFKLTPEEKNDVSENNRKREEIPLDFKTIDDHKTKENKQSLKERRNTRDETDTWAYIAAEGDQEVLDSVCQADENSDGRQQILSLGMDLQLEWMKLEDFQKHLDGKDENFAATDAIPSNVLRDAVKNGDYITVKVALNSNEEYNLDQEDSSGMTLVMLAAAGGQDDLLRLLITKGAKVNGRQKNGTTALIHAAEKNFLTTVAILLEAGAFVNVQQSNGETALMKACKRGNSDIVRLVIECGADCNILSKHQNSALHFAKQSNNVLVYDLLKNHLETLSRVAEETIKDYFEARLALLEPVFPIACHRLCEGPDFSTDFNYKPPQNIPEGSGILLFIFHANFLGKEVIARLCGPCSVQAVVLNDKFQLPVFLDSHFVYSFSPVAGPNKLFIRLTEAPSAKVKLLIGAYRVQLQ
D(1A) dopamine receptor (Homo sapiens), sequence (P21728 whole entry, looked up): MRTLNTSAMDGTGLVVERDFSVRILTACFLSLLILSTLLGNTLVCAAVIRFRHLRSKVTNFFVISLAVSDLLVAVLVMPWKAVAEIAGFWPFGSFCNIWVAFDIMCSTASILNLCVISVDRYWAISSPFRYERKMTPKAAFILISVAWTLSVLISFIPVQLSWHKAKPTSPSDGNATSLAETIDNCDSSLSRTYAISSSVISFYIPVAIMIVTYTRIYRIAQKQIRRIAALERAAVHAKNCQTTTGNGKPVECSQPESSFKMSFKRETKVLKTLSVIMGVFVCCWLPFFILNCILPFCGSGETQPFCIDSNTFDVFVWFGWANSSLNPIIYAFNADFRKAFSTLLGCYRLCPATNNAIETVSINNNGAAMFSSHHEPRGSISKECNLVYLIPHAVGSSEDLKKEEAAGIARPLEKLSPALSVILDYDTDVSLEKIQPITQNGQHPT
Thioredoxin reductase 1, cytoplasmic (Rattus norvegicus), sequence (O89049 whole entry, looked up): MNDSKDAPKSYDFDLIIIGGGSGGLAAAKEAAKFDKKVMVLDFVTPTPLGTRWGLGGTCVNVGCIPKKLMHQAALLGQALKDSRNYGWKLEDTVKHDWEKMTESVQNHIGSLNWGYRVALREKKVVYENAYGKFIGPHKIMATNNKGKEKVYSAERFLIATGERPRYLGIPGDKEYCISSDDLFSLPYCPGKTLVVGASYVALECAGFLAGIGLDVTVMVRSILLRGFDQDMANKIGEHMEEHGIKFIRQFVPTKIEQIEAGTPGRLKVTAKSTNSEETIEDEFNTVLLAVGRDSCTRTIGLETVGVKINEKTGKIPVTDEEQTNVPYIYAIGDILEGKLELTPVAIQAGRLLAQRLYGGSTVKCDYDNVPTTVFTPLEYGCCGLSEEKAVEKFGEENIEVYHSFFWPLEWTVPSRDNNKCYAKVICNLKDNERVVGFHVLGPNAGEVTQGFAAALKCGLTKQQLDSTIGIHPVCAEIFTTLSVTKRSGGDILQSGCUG
Thyrotropin-releasing hormone receptor (Homo sapiens), sequence (P34981 whole entry, looked up): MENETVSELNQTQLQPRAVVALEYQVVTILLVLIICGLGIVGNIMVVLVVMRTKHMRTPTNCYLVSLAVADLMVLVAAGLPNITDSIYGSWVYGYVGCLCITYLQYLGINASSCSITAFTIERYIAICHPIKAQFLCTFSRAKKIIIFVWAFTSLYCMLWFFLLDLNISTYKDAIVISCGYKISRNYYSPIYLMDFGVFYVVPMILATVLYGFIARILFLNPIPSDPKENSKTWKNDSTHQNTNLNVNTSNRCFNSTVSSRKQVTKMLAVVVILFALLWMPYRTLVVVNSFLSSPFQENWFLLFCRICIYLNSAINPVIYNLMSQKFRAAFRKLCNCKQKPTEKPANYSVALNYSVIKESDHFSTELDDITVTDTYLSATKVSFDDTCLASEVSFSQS
Methanococcus maripaludis chaperonin (MmCpn), sequence (Q6LX38 1-543): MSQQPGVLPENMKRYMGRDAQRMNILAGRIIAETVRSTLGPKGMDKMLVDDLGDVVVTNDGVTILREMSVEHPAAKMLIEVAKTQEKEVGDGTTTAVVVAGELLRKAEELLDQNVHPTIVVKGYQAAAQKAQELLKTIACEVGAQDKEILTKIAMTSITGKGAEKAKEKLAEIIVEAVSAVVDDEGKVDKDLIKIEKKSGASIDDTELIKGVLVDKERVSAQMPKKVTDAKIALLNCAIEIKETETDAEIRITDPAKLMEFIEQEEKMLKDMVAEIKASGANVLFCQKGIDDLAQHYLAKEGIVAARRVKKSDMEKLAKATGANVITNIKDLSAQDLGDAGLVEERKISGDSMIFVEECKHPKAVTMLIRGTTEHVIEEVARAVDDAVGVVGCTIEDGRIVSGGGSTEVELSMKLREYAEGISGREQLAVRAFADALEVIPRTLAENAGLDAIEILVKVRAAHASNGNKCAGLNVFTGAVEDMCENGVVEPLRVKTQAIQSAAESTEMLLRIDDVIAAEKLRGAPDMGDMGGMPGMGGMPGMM
Beta-2 adrenergic receptor (Homo sapiens), sequence (P07550 whole entry, looked up): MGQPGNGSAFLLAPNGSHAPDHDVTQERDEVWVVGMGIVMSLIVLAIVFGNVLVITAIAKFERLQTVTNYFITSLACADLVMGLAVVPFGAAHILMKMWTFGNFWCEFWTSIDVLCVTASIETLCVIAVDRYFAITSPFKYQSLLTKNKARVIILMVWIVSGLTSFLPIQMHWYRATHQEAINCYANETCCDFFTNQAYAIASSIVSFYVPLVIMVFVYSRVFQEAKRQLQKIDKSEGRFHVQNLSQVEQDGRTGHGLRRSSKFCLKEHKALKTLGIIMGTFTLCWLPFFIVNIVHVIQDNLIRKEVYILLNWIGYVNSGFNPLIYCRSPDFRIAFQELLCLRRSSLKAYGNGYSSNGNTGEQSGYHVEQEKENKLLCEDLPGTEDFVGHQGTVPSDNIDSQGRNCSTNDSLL
Thyrotropin receptor (Homo sapiens), sequence (P16473 whole entry, looked up): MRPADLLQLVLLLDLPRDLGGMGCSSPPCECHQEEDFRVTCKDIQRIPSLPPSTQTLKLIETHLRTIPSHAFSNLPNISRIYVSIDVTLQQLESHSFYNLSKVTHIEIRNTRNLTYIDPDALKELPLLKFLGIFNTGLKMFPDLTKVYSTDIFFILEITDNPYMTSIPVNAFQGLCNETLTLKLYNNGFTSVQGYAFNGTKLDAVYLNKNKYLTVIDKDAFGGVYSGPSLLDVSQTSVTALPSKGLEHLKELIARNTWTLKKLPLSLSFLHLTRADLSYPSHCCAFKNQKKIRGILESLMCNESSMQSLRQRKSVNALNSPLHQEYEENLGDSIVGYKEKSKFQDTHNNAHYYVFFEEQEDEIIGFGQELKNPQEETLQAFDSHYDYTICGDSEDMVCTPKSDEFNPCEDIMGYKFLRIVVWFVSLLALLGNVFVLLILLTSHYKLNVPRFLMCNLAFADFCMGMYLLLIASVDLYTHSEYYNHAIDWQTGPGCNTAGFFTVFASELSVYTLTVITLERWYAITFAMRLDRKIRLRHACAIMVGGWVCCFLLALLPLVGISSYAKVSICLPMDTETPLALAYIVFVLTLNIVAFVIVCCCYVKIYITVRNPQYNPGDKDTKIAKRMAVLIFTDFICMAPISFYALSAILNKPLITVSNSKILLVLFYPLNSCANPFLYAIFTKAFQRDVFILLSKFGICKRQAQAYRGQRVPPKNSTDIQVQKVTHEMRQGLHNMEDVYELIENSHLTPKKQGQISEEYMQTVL
Flap endonuclease 1 (Homo sapiens), sequence (P39748 whole entry, looked up): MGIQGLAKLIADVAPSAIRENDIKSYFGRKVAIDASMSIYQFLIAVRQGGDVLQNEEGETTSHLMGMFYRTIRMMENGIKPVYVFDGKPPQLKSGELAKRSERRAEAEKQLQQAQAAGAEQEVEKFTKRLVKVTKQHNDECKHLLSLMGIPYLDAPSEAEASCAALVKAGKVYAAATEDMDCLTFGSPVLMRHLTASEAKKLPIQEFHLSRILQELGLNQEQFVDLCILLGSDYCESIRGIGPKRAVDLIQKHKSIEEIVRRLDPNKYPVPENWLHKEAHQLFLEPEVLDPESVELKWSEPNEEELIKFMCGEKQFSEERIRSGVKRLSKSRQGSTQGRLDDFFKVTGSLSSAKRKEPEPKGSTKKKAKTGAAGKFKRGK

On to `C[C@](N)(Cc1ccc(O)cc1)C(=O)O`, for which the call in assay [1], in assay [4], in assay [10], in assay [11], in assay [15] and in assay [17] was inactive. The Potency result in [2], in [3], in [5], in [6], in assay [7] and in [8] was “inactive” each time. Also, the Potency result in assay [9], in [12], in assay [13], in assay [14] and in assay [16] was “inactive” in each case. The viability change in assay [16] is 3.53%.
For `OCCN1CCN(CCCN2c3ccccc3Sc3ccc(Cl)cc32)CC1`, the molecule was classed as inactive in assay [1], in assay [4], in [10], in assay [11], in assay [15] and in assay [17]. In addition, the Potency entry in [2], in assay [5], in assay [6], in assay [9], in [14] and in [16] was “inactive” throughout. Further, the Potency in assay [3] was 10.4 µM (active); in assay [7], 28.2 µM (active); in assay [8], 31.6 µM (active); in assay [12], 0.794 µM (active). In assay [18], the activation is 0.75% (inactive). Also, the viability change in [16] is -4.58%.
For the molecule `CCN(CC)CCCC(C)Nc1c2ccc(Cl)cc2nc2ccc(OC)cc12` (configuration not stated), the molecule was classed as inactive in assay [1], in [4], in assay [10], in assay [11] and in [17]. Moreover, the Potency entry in assay [2], in assay [5] and in assay [9] was “inactive” throughout. For the same molecule, the Potency in [3] is 0.037 µM (active); in assay [6], 15 µM (active); in assay [14], 2.59 µM (active). Also, in assay [18], the activation was -2.88% (inactive).
For the molecule `C=Cc1c(C)c2cc3[nH]c(cc4nc(cc5nc(cc1[nH]2)C(C)=C5CCC(=O)O)C(CCC(=O)O)=C4C)c(C)c3C=C`, the outcome in [1], in [4], in assay [10], in assay [11], in assay [15] and in [17] was inactive. Further, the figures for the Potency in [2], in assay [5] and in [9] were 19 µM (active), 13.4 µM (active) and 31.6 µM (active), respectively. For the same molecule, the Potency result in assay [3], in [6], in assay [7], in [8], in assay [12] and in assay [13] was “inactive” each time. For the same molecule, the Potency result in assay [14] is “inactive”. In addition, the activation in assay [18] is 0.125% (inactive).
Take `COc1ccc(Cl)cc1C(=O)NCCc1ccc(S(=O)(=O)NC(=O)NC2CCCCC2)cc1`: the molecule was classed as inactive in [1], in [4], in assay [10], in assay [11], in assay [15] and in assay [17]. The Potency entry in [3], in assay [5], in assay [6], in [7], in [8] and in assay [9] was “inactive” throughout. In addition, the Potency entry in assay [12] and in assay [14] was “inactive” each time. Also, in assay [18], the activation was 1% (inactive).
Turning to `CCCn1cnc2c1c(=O)n(CCCCC(C)=O)c(=O)n2C`, the result in assay [1], in assay [4], in assay [10], in [11] and in assay [17] was inactive. In addition, the Potency entry in [2], in [3], in assay [5], in assay [6], in [7] and in [8] was “inactive” each time. Moreover, the Potency result in assay [9], in assay [12], in assay [14] and in [16] was “inactive” throughout. Besides, in assay [18], the activation is 1.25% (inactive). Further, the viability change in [16] was -13.4%.

The values above are taken from PubChem BioAssay (NCATS).
